Experimental findings from PubChem BioAssay are described below.

The source made the active and inactive calls. Cut-off read from the data, not from the text of the source, unless noted: active = nuclear beta-catenin stimulation mostly above about 4.2% (no sharp cut-off); inactive = mostly below about 10%.

Test system in the first experiment: not listed separately
Kind of experiment: compounds distorting NS3 helicase fluorescence signal – biochemical, NIH Clinical Collection, artefact control for HCV NS3 helicase inhibitor project (AID 743272; call rule not given here;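 note: HCV NS3 helicase with a Cy5 labelled single stranded DNA probe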). Particulars: fluorescence interference counterscreen, HCV NS3 helicase assay; active compounds read low.
Consider `CC(C)(C(=O)c1cccnc1)c1cccnc1`, for which the fluorescence ratio was 0.96 (inactive).

As to `CCc1c(C)[nH]c2c1C(=O)C(CN1CCOCC1)CC2` (stereo unspecified), the fluorescence ratio was 1.01 (inactive). `CC(C)(C)NC(=O)[C@H]1CC[C@H]2[C@@H]3CC[C@H]4NC(=O)C=C[C@]4(C)[C@H]3CC[C@]12C`: the fluorescence ratio is 1.02 (inactive). As for `CCC(=O)O[C@]1(C(=O)SCF)[C@H](C)C[C@H]2[C@@H]3C[C@H](F)C4=CC(=O)C=C[C@]4(C)[C@@]3(F)[C@@H](O)C[C@@]21C`, the fluorescence ratio was 1.02 (inactive).

Turning to `CCCOc1ccc(C(=O)OCCN(CC)CC)cc1N`, the fluorescence ratio is 1.02 (inactive).

`N#Cc1ccc(C(c2ccc(C#N)cc2)n2cncn2)cc1`: the fluorescence ratio was 0.97 (inactive). With `CCC1=C(C)CN(C(=O)NCCc2ccc(S(=O)(=O)NC(=O)NC3CCC(C)CC3)cc2)C1=O` (stereo unspecified), the fluorescence ratio was 0.96 (inactive). Same read-out and setting: with `COc1cc(C)nc(-n2nc(C)cc2OC)n1` the figure was 0.88 (inactive). Take `CN1CCC(=C2c3ccccc3CCc3sccc32)CC1`: the fluorescence ratio is 0.94 (inactive). Take `Cc1cccc(C)c1NC(=O)C(C)N` (stereo unspecified): the fluorescence ratio is 1 (inactive).

In the case of `COc1cc(OC)c(C(=O)CCCN2CCCC2)c(OC)c1`, the fluorescence ratio was 0.97 (inactive). For the compound `CCOc1cc(CC(=O)N[C@@H](CC(C)C)c2ccccc2N2CCCCC2)ccc1C(=O)O`, the fluorescence ratio was 1.02 (inactive). Turning to `O=C(O)/C=C/c1ccc(Cn2ccnc2)cc1`, the fluorescence ratio is 0.97 (inactive).

As to `Nc1[nH]c(=O)ncc1F`, the fluorescence ratio was 0.97 (inactive).

For the compound `C#C[C@]1(O)CC[C@H]2[C@@H]3CCc4cc(OC)ccc4[C@H]3CC[C@@]21C`, the fluorescence ratio was 1 (inactive). On to `CCCc1c(OCCCCc2nn[nH]n2)ccc(C(C)=O)c1O`, for which the fluorescence ratio is 0.98 (inactive). As for `CNNCc1ccc(C(=O)NC(C)C)cc1`, the fluorescence ratio is 1.02 (inactive).

For a further experiment, the system named is Neuropilin-2 / VEGF-C interaction (human). Kind of experiment: small molecules blocking Neuropilin-2/VEGF-C interaction – biochemical, microplate binding format, z-score (AID 743281; call rule not given here). The following applies: microplate NRP2/VEGF-C binding assay; active compounds read low.
With `N#Cc1ccc(C(c2ccc(C#N)cc2)n2cncn2)cc1`, the z-score was -0.196 (inactive). With `CCC1=C(C)CN(C(=O)NCCc2ccc(S(=O)(=O)NC(=O)NC3CCC(C)CC3)cc2)C1=O` (stereo unspecified), the z-score was 1.17 (inactive). With `COc1cc(C)nc(-n2nc(C)cc2OC)n1`, the z-score was -0.659 (inactive). On the same count and under the same terms, next, `CN1CCC(=C2c3ccccc3CCc3sccc32)CC1`: 1.11 (inactive); `Cc1cccc(C)c1NC(=O)C(C)N` (stereo unspecified): -0.227 (inactive).

For `COc1cc(OC)c(C(=O)CCCN2CCCC2)c(OC)c1`, the z-score is -0.505 (inactive).

Take `CCOc1cc(CC(=O)N[C@@H](CC(C)C)c2ccccc2N2CCCCC2)ccc1C(=O)O`: the z-score was -0.286 (inactive). With `O=C(O)/C=C/c1ccc(Cn2ccnc2)cc1`, the z-score is -0.108 (inactive). On to `Nc1[nH]c(=O)ncc1F`, for which the z-score was -0.751 (inactive). With `CCCc1c(OCCCCc2nn[nH]n2)ccc(C(C)=O)c1O`, the z-score is 0.174 (inactive). Take `CNNCc1ccc(C(=O)NC(C)C)cc1`: the z-score was -0.83 (inactive).

Test system in the next experiment: not listed separately
Kind of experiment: Wnt pathway potentiators raising nuclear beta-catenin – imaging, WNT3A-conditioned medium, mouse C2C12, NPC library, primary screen (AID 1117326). Particulars: at 10 µM, active compounds read high.
Take `Cc1c(N(C)C)c(=O)n(-c2ccccc2)n1C`: the nuclear beta-catenin stimulation was 2.9% (inactive). Consider `O=C(O)[C@@H]1[C@H]2C[C@H]3c4[nH]c5ccccc5c4CCN3C[C@@H]2CC[C@@H]1O`, for which the nuclear beta-catenin stimulation was 0.4% (inactive). Still for that read-out and setting: next, `COc1cc(N)c(Cl)cc1C(=O)NC1CCN(Cc2ccccc2)CC1`: 3.1% (inactive); `Cc1cc2c(C(C)C)c(O)c(O)c(C=O)c2c(O)c1-c1c(C)cc2c(C(C)C)c(O)c(O)c(C=O)c2c1O`: 64.5% (active); `CC(C)(C(=O)c1cccnc1)c1cccnc1`: 4.8% (inactive). Same read-out and setting: next, `CC1CC(OC(=O)C(O)c2ccccc2)CC(C)(C)N1C` (stereo unspecified): -1.4% (inactive); `CCc1c(C)[nH]c2c1C(=O)C(CN1CCOCC1)CC2` (stereo unspecified): -1.2% (inactive). For the compound `CC(C)(C)NC(=O)[C@H]1CC[C@H]2[C@@H]3CC[C@H]4NC(=O)C=C[C@]4(C)[C@H]3CC[C@]12C`, the nuclear beta-catenin stimulation was 5.2% (inactive). As to `CCC(=O)O[C@]1(C(=O)SCF)[C@H](C)C[C@H]2[C@@H]3C[C@H](F)C4=CC(=O)C=C[C@]4(C)[C@@]3(F)[C@@H](O)C[C@@]21C`, the nuclear beta-catenin stimulation is 0.9% (inactive). The same measure, in the same setting: with `Cc1c(Nc2ncccc2C(=O)O)cccc1C(F)(F)F` the figure was 4.9% (inactive); with `CCOC(=O)OC(C)OC(=O)[C@@H]1N2C(=O)[C@@H](NC(=O)[C@H](N)c3ccccc3)[C@H]2SC1(C)C` (stereo partly specified), 1.2% (inactive).

On to `CCCOc1ccc(C(=O)OCCN(CC)CC)cc1N`, for which the nuclear beta-catenin stimulation was 1.3% (inactive). `N#Cc1ccc(C(c2ccc(C#N)cc2)n2cncn2)cc1`: the nuclear beta-catenin stimulation was -1.6% (inactive). Consider `CCCCN(CCCC)CCC(O)c1cc2c(Cl)cc(Cl)cc2c2cc(C(F)(F)F)ccc12` (stereo unspecified), for which the nuclear beta-catenin stimulation is 5.2% (inactive). Same read-out and setting: with `CCN1CCN(C(=O)N[C@@H](C(=O)N[C@@H]2C(=O)N3C(C(=O)O)=C(CSc4nnnn4C)CS[C@H]23)c2ccc(O)cc2)C(=O)C1=O` the figure was -0.5% (inactive); with `CCC1=C(C)CN(C(=O)NCCc2ccc(S(=O)(=O)NC(=O)NC3CCC(C)CC3)cc2)C1=O` (stereo unspecified), 1% (inactive); with `CCOC(=O)n1ccn(C)c1=S`, 0.6% (inactive). As to `CC(=O)OCC(=O)[C@@]1(O)[C@H](C)C[C@H]2[C@@H]3CCC4=CC(=O)C=C[C@]4(C)[C@@]3(F)[C@@H](O)C[C@@]21C`, the nuclear beta-catenin stimulation is -1.1% (inactive). Regarding `COc1ccc(C(=O)c2ccccc2O)c(O)c1`, the nuclear beta-catenin stimulation is 1.1% (inactive). For the compound `C[C@@H]1C[C@H]2[C@@H]3C[C@H](F)C4=CC(=O)C=C[C@]4(C)[C@@]3(F)[C@@H](O)C[C@]2(C)[C@@]1(O)C(=O)CO`, the nuclear beta-catenin stimulation is -0.8% (inactive).

On to `COc1cc(C)nc(-n2nc(C)cc2OC)n1`, for which the nuclear beta-catenin stimulation was -1.3% (inactive). As for `CN1CCC(=C2c3ccccc3CCc3sccc32)CC1`, the nuclear beta-catenin stimulation is -0.8% (inactive). The same measure, in the same setting: with `COc1ncnc(NS(=O)(=O)c2ccc(N)cc2)c1OC` the figure was 4.7% (inactive). In the case of `CC(C)N=C(N)/N=C(\N)Nc1ccc(Cl)cc1`, the nuclear beta-catenin stimulation is 1.1% (inactive). For `Cc1cccc(C)c1NC(=O)C(C)N` (stereo unspecified), the nuclear beta-catenin stimulation was 0.2% (inactive).

As for `COc1cc(OC)c(C(=O)CCCN2CCCC2)c(OC)c1`, the nuclear beta-catenin stimulation is 1.1% (inactive). Regarding `CCOc1cc(CC(=O)N[C@@H](CC(C)C)c2ccccc2N2CCCCC2)ccc1C(=O)O`, the nuclear beta-catenin stimulation was -1.5% (inactive). Consider `O=C(O)/C=C/c1ccc(Cn2ccnc2)cc1`, for which the nuclear beta-catenin stimulation is -2.1% (inactive).

As to `Nc1ncnc2c1ncn2[C@@H]1O[C@H](COP(=O)(O)O)[C@@H](O)[C@H]1O`, the nuclear beta-catenin stimulation is 2.4% (inactive).

For `Nc1[nH]c(=O)ncc1F`, the nuclear beta-catenin stimulation was 0.9% (inactive).

In the case of `Nc1ccc(S(=O)(=O)Nc2ccc(Cl)nn2)cc1`, the nuclear beta-catenin stimulation was 3.3% (inactive). As for `CC[C@]12CCCN3CCc4c(n(c5ccccc45)[C@@](O)(C(=O)OC)C1)[C@@H]32`, the nuclear beta-catenin stimulation is -2.1% (inactive).

In the case of `C#C[C@]1(O)CC[C@H]2[C@@H]3CCc4cc(OC)ccc4[C@H]3CC[C@@]21C`, the nuclear beta-catenin stimulation was 3.3% (inactive).

Take `Oc1ccc(OCc2ccccc2)cc1`: the nuclear beta-catenin stimulation was 2.5% (inactive). As for `O=C(CCCCC(=O)Nc1c(I)cc(I)c(C(=O)O)c1I)Nc1c(I)cc(I)c(C(=O)O)c1I`, the nuclear beta-catenin stimulation was 1.1% (inactive).

Turning to `CCCc1c(OCCCCc2nn[nH]n2)ccc(C(C)=O)c1O`, the nuclear beta-catenin stimulation was 0.3% (inactive). On to `CNNCc1ccc(C(=O)NC(C)C)cc1`, for which the nuclear beta-catenin stimulation is -2% (inactive). Same read-out and setting: with `C[C@H](N)[C@H](O)c1cccc(O)c1` the figure was -0.7% (inactive).
